Reference: PubChem BioAssay (NCI)
This is part of a sample that, as a whole, favours compounds with a hit. Of some 79,000 tested, about 15% had one in any assay. Calls of active or inactive are those of the source. No stated cut-off is given here; in the data, active means growth inhibition above about 70%; inactive means the rest.

Tests used:
[1] = NCI Yeast Anticancer Drug Screen. Data for the sgs1 strain (AID 173);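 further: 0% = growth of vehicle-only control cultures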; settings: S. cerevisiae sgs1 mutant, hits give high values
In short: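 Each compound was added to cultures of the altered yeast strain. Growth was recorded, and inhibition was derived by comparison with vehicle controls.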

[2] = NCI Yeast Anticancer Drug Screen. Data for the mlh1 rad18 strain (AID 175); settings: S. cerevisiae mlh1 rad18 strain growth inhibition, hits give high values
In short: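 Genetically defined yeast (DNA repair-deficient) exposed to compounds; growth inhibition determined relative to vehicle.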

[3] = NCI Yeast Anticancer Drug Screen. Data for the rad18 strain (AID 177); settings: S. cerevisiae rad18 mutant growth inhibition, hits give high values
In short: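 Vehicle-treated cultures served as the baseline for scoring compound-induced growth inhibition in DNA-repair-mutant yeast.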

[4] = NCI Yeast Anticancer Drug Screen. Data for the rad52 strain (AID 147);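 further: 0% = growth of vehicle-treated control cultures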; settings: S. cerevisiae rad52 mutant growth inhibition, hits give high values
In short: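 The repair-mutant yeast strain was incubated with compounds, then growth was read and inhibition derived relative to vehicle.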

[5] = NCI Yeast Anticancer Drug Screen. Data for the wt1 strain (AID 149);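 further: 0% = growth of vehicle-treated wt1 cultures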; settings: S. cerevisiae wt1 strain (SPY 50644) growth inhibition, hits give high values
In short: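 The wt1 strain was treated with compounds, and growth was compared with vehicle-treated cultures to give inhibition.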

[6] = NCI Yeast Anticancer Drug Screen. Data for the mgt1 strain (AID 153); settings: S. cerevisiae mgt1 mutant growth inhibition, hits give high values
In short: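 Vehicle-normalized growth inhibition is determined in mgt1 yeast, a strain selected for a defined alteration in DNA repair or cell cycle control.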

[7] = NCI Yeast Anticancer Drug Screen. Data for the rad50 strain (AID 155);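 further: 0% = growth of vehicle-only cultures of the same strain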; settings: S. cerevisiae rad50 strain growth inhibition, hits give high values
In short: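 Cells are treated with compound, grown, and their growth is then scored against vehicle-only cultures of the same repair-deficient yeast strain.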

[8] = NCI Yeast Anticancer Drug Screen. Data for the mec2-1 strain (AID 157); settings: S. cerevisiae mec2-1 strain, hits give high values
In short: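 Mutant yeast (mec2-1) grown with compound; growth inhibition relative to vehicle control reported.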

[9] = NCI Yeast Anticancer Drug Screen. Data for the rad14 strain (AID 159);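 further: 0% = growth of vehicle-treated control cultures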; settings: S. cerevisiae rad14 strain growth inhibition, hits give high values
In short: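 Readout: yeast growth inhibition, referenced to vehicle-only cultures. Strain bears a defined alteration in DNA damage repair.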

[10] = NCI Yeast Anticancer Drug Screen. Data for the sgs1 mgt1 strain (AID 161);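 further: 0% = growth of cultures given vehicle only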; settings: S. cerevisiae sgs1 mgt1 strain, hits give high values
In short: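 Yeast cells carrying a defined DNA-repair defect were exposed to test compounds. Growth inhibition was measured relative to vehicle-treated controls.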

[11] = NCI Yeast Anticancer Drug Screen. Data for the CLN2oe strain (AID 163);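 further: 0% = growth of vehicle-only control cultures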; settings: S. cerevisiae CLN2oe strain, hits give high values
In short: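 Compounds are applied to yeast harbouring a defined cell-cycle control change; reduced growth compared with vehicle-treated controls gives the value.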

[12] = NCI Yeast Anticancer Drug Screen. Data for the cln2 rad14 strain (AID 165);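 further: 0% = growth equal to vehicle treated cultures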; settings: S. cerevisiae cln2 rad14 strain, hits give high values
In short: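 Readout is yeast growth inhibition versus vehicle-treated controls, using a strain with cln2 and rad14 alterations exposed to compound.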

[13] = NCI Yeast Anticancer Drug Screen. Data for the bub3 strain (AID 167); settings: S. cerevisiae bub3 mutant strain, hits give high values
In short: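 Part of a panel of yeast mutants defective in DNA damage repair or cell cycle regulation. Each strain is grown with compound, and inhibition is calculated relative to solvent-treated cultures.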

[14] = NCI Yeast Anticancer Drug Screen. Data for the wt2 strain (AID 169);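 further: 0% = growth of vehicle-treated yeast cultures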; settings: S. cerevisiae wt2 strain growth inhibition, hits give high values
In short: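 Against vehicle-treated controls, the growth of yeast exposed to each compound was compared, and the inhibition was recorded.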

[15] = NCI Yeast Anticancer Drug Screen. Data for the mlh1 strain (AID 171);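 further: 0% = growth of vehicle-treated control cultures of the same strain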; settings: S. cerevisiae mlh1 strain growth inhibition, hits give high values
In short: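 Measured: yeast growth. Reference: vehicle-treated controls. Organism: strain with a defined alteration affecting DNA damage repair or cell cycle control, treated with compound.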

[16] = at 5.0 µM (retest, dose inferred, filed as 0.5)
[17] = at 50.0 µM (retest, dose inferred, filed as 5.0)

Measured: growth inhibition

COc1ccc(SCc2cc(OC)ccc2OC)cc1
inactive: [1]; at 33.0 µM -2% | [1]; at 100.0 µM 0% | [2]; [16] -16% | [2]; [17] 67% | [2]; at 50.0 µM 21.3% | [3]; at 1.2 µM -5% | [3]; at 3.7 µM -5% | [3]; at 11.0 µM -3% | [3]; at 33.0 µM -16% | [3]; at 100.0 µM -1%

Cn1ncc2cc3c(Nc4ccc(Cl)cc4)cccc3nc21
active: [4]; at 100.0 µM 96% | [7]; [17] 83% | [7]; at 100.0 µM 95%
inactive: [4]; at 1.2 µM 2% | [4]; at 3.7 µM 2% | [4]; at 11.0 µM 6% | [4]; at 33.0 µM 39% | [5]; at 1.2 µM 0% | [5]; at 3.7 µM -2% | [5]; at 11.0 µM -2% | [5]; at 33.0 µM 0% | [5]; at 100.0 µM 12% | [6]; at 1.2 µM -1% | [6]; at 3.7 µM 0% | [6]; at 11.0 µM -4% | [6]; at 33.0 µM -3% | [6]; at 100.0 µM 9% | [7]; at 1.2 µM 2% | [7]; at 3.7 µM 5% | [7]; [16] 25% | [7]; at 11.0 µM 10% | [7]; at 33.0 µM 42% | [7]; at 50.0 µM 59.9% | [8]; at 1.2 µM -5% | [8]; at 3.7 µM -7% | [8]; [16] 0% | [8]; at 11.0 µM -3% | [8]; at 33.0 µM -4% | [8]; [17] 5% | [8]; at 50.0 µM 8.6% | [8]; at 100.0 µM 6% | [9]; at 1.2 µM -2% | [9]; at 3.7 µM -2% | [9]; at 11.0 µM -3% | [9]; at 33.0 µM -3% | [9]; at 100.0 µM 29% | [10]; [16] -1% | [10]; [17] -2% | [10]; at 50.0 µM -10.4% | [11]; at 1.2 µM -5% | [11]; at 3.7 µM -4% | [11]; at 11.0 µM -5% | [11]; at 33.0 µM -3% | [11]; at 100.0 µM -6% | [12]; [16] -11% | [12]; [17] 1% | [12]; at 50.0 µM -6% | [13]; at 1.2 µM -3% | [13]; at 3.7 µM -5% | [13]; [16] -7% | [13]; at 11.0 µM -7% | [13]; at 33.0 µM -11% | [13]; [17] 1% | [13]; at 50.0 µM 44.6% | [13]; at 100.0 µM -7% | [14]; at 1.2 µM -1% | [14]; at 3.7 µM -2% | [14]; at 11.0 µM -2% | [14]; at 33.0 µM -2% | [14]; at 100.0 µM 20% | [15]; at 1.2 µM 0% | [15]; at 3.7 µM -4% | [15]; at 11.0 µM -2% | [15]; at 33.0 µM -2% | [15]; at 100.0 µM 26% | [1]; at 1.2 µM -2% | [1]; at 3.7 µM -2% | [1]; at 11.0 µM -3% | [1]; at 33.0 µM 0% | [1]; at 100.0 µM 42% | [2]; [16] -2% | [2]; [17] 7% | [2]; at 50.0 µM 2.05% | [3]; at 1.2 µM -2% | [3]; at 3.7 µM -4% | [3]; at 11.0 µM -3% | [3]; at 33.0 µM -2% | [3]; at 100.0 µM 52%

COC(=O)c1ccc2c(c1)Cc1ccccc1-2
active: [7]; at 50.0 µM 72.5%
inactive: [4]; at 1.2 µM -1% | [4]; at 3.7 µM 5% | [4]; at 11.0 µM 11% | [4]; at 33.0 µM 19% | [4]; at 100.0 µM 28% | [5]; at 1.2 µM -3% | [5]; at 3.7 µM -5% | [5]; at 11.0 µM -3% | [5]; at 33.0 µM -2% | [5]; at 100.0 µM -2% | [7]; at 1.2 µM 2% | [7]; at 3.7 µM 10% | [7]; [16] 0% | [7]; at 11.0 µM 13% | [7]; at 33.0 µM 12% | [7]; [17] -11% | [7]; at 100.0 µM 32% | [8]; at 1.2 µM -4% | [8]; at 3.7 µM 1% | [8]; [16] -12% | [8]; at 11.0 µM -12% | [8]; at 33.0 µM -3% | [8]; [17] -4% | [8]; at 50.0 µM 39% | [8]; at 100.0 µM 1% | [10]; [16] -5% | [10]; [17] -4% | [10]; at 50.0 µM 46.9% | [11]; at 1.2 µM -1% | [11]; at 3.7 µM 0% | [11]; at 11.0 µM -4% | [11]; at 33.0 µM -3% | [11]; at 100.0 µM -11% | [12]; [16] 35% | [12]; [17] 0% | [12]; at 50.0 µM 29.4% | [13]; at 1.2 µM -7% | [13]; at 3.7 µM -7% | [13]; [16] 0% | [13]; at 11.0 µM 3% | [13]; at 33.0 µM 3% | [13]; [17] -1% | [13]; at 50.0 µM 41.2% | [13]; at 100.0 µM 19% | [14]; at 1.2 µM -3% | [14]; at 3.7 µM -2% | [14]; at 11.0 µM -4% | [14]; at 33.0 µM 3% | [14]; at 100.0 µM 28% | [15]; at 1.2 µM -3% | [15]; at 3.7 µM 9% | [15]; at 11.0 µM 2% | [15]; at 33.0 µM -11% | [15]; at 100.0 µM 8% | [1]; at 1.2 µM -3% | [1]; at 3.7 µM -4% | [1]; at 11.0 µM -1% | [1]; at 33.0 µM 3% | [1]; at 100.0 µM 17% | [2]; [16] -2% | [2]; [17] 6% | [2]; at 50.0 µM 45.6% | [3]; at 1.2 µM -1% | [3]; at 3.7 µM 1% | [3]; at 11.0 µM 6% | [3]; at 33.0 µM 4% | [3]; at 100.0 µM 9%
